From PubChem BioAssay (NCATS) come the findings set out here.

Experiment [1] concerns Zika virus NS2B-NS3 protease (unlinked complex). The experiment in a line: Primary screen GU Rhodamine qHTS for Zika virus inhibitors: Unlinked NS2B-NS3 protease assay (AID 1347159). Further: nearly all actives have a fitted effect of over 60% in size. In short, it runs like this: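 Unlinked NS2B/NS3, 25 nM; Rhod110 peptide, 1.5 microM; compounds, up to 114 microM. Reaction run 15 min at RT in 10 mM Tris-HCl pH 8.0, 0.01% Tween 20; kinetic fluorescence change fitted with a 4-parameter Hill model.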

Experiment [2] has as its system Zika virus NS2B-NS3 protease (linked construct). The experiment in a line: Primary screen NINDS Rhodamine qHTS for Zika virus inhibitors (AID 1347160). Further: nearly all actives have a fitted effect of over 55% in size. In outline: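 Single-chain NS2B-NS3 protease, 25 nM, pH 8.0; compounds preincubated 15 min. Activity: Rhodamine110 release from 1.5 microM substrate over 15 min, room temperature, data fitted to 4-parameter Hill.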
On the technique in general: In qHTS, concentration-response curves come from the screen itself.

Structures are written as SMILES. Inconclusive results are not listed. Unmarked numbers belong to inactive results. Calls of active or inactive are those of the source. The call rests on the fitted dose curve; in most records, active means well fitted inhibition curve with a large enough effect; inconclusive means small, poorly fitted or top-dose-only effect; inactive means no such curve, though single readings can be large or run the other way.
On the % scale 0 is the no-effect control and ±100 the full control effect.

Turning to `CC(=O)OC1C(=O)C2(C)C(O)CC3OCC3(OC(C)=O)C2C(OC(=O)c2ccccc2)C2(O)CC(OC(=O)C(O)C(NC(=O)c3ccccc3)c3ccccc3)C(C)=C1C2(C)C` (stereo not drawn), the Potency result in experiment [1] and in experiment [2] was “inactive” throughout.

As to `CCCCNc1ncc2c(-c3ccc(CN4CCN(C)CC4)cc3)cn(C3CCC(O)CC3)c2n1` (stereo not drawn), the Potency result in experiment [1] and in experiment [2] was “inactive” in each case.

On to `CC(C)S(=O)(=O)NC[C@H](C)c1ccc(NC(=O)c2cc(F)cc(F)c2)cc1`, for which the Potency entry in experiment [1] and in experiment [2] was “inactive” throughout.

In the case of `CO[C@H]1C[C@@H]2CC[C@@H](C)[C@@](O)(O2)C(=O)C(=O)N2CCCC[C@H]2C(=O)O[C@H]([C@H](C)C[C@@H]2CC[C@H](n3cnnn3)[C@H](OC)C2)CC(=O)[C@H](C)/C=C(\C)[C@@H](O)[C@@H](OC)C(=O)[C@H](C)C[C@H](C)/C=C/C=C/C=C/1C`, the Potency entry in experiment [1] and in experiment [2] was “inactive” throughout.

Regarding `CC(=O)OC1C(OC(=O)c2ccccc2)C2C(C)(C)CC(=O)CC2(C)C23CCC(C)(C2)C(O)CC13` (stereo not drawn), the Potency result in experiment [1] and in experiment [2] was “inactive” each time.

Take `CC(C)C(CO)Nc1nc(Nc2ccc(C(=O)O)c(Cl)c2)c2ncn(C(C)C)c2n1` (stereo not drawn): the Potency result in experiment [1] and in experiment [2] was “inactive” throughout.

As to `CCN1CCN(Cc2ccc(Nc3ncc(F)c(-c4cc(F)c5nc(C)n(C(C)C)c5c4)n3)nc2)CC1`, the Potency entry in experiment [1] and in experiment [2] was “inactive” each time.

In the case of `CC1CCCCN1S(=O)(=O)c1ccc(N2CCCC2=O)cc1` (stereo not drawn), the Potency entry in experiment [1] and in experiment [2] was “inactive” in each case.

Regarding `C[C@@H]1O[C@@H](O[C@H]2[C@H](O)[C@@H](O)[C@H](OC[C@H]3O[C@@H](OC(=O)[C@]45CCC(C)(C)C[C@H]4C4=CCC6[C@@]7(C)CC[C@H](O[C@@H]8OC[C@H](O)[C@H](O[C@@H]9O[C@H](CO)[C@@H](O)[C@H](O)[C@H]9O)[C@H]8O)[C@@](C)(CO)C7CC[C@@]6(C)[C@]4(C)CC5)[C@H](O)[C@@H](O)[C@@H]3O)O[C@@H]2CO)[C@H](O)[C@H](O)[C@H]1O` (stereo partly drawn), the activity change, negative = inhibition in experiment [1] is 4.91% [at 19.1 µM]; in experiment [2], 3.05% [at 10.7 µM].

Consider `C=C[C@H]1C(O[C@@H]2O[C@H](CO)[C@@H](O)[C@H](O)[C@H]2O)OC=C2C(=O)N3CCc4c([nH]c5ccccc45)C3CC21` (stereo partly drawn), for which the Potency result in experiment [1] and in experiment [2] was “inactive” each time.

For the compound `O=C1C=CC2OC(c3ccccc3)C(O)C2O1` (stereo not drawn), the Potency result in experiment [1] and in experiment [2] was “inactive” in each case.

Turning to `C=C[C@H]1[C@H](O[C@@H]2O[C@H](CO)[C@@H](O)[C@H](O)[C@H]2O)OC=C(C(=O)OC)[C@H]1C/C=C(/C=O)[C@@H]1C(C(=O)OC)=CO[C@@H](O[C@@H]2O[C@H](CO)[C@@H](O)[C@H](O)[C@H]2O)[C@@H]1C=C`, the Potency result in experiment [1] and in experiment [2] was “inactive” each time.

As for `Cc1cc(O)cc(O[C@@H]2O[C@H](CO)[C@@H](O)[C@H](O)[C@H]2O)c1`, the Potency entry in experiment [1] and in experiment [2] was “inactive” in each case.

For the compound `COCCOc1cnc2ccn([C@H](C)c3nnc4c(F)cc(-c5cnn(C)c5)cn34)c(=O)c2c1`, the Potency result in experiment [1] and in experiment [2] was “inactive” each time.

Consider `Cc1cc(N(C)C)ccc1-c1nc2ccc(-c3nc4ccc(N5CCN(C)CC5)cc4[nH]3)cc2[nH]1`, for which the Potency entry in experiment [1] and in experiment [2] was “inactive” throughout.

Take `CC(C)(O)CC(CO)NC(=O)CC(O)CC(=O)Cc1ccccc1` (stereo not drawn): the Potency result in experiment [1] and in experiment [2] was “inactive” throughout.

As for `NC(=O)c1cnc(NCCc2ccc(O)c(Cl)c2)nc1NCc1ccccc1`, the Potency entry in experiment [1] and in experiment [2] was “inactive” throughout.

For `COc1ccc2[nH]c3c(-c4cccc5ccccc45)nccc3c2c1`, the Potency entry in experiment [1] and in experiment [2] was “inactive” in each case.

In the case of `O=C(CCCCN1CCOCC1)Nc1ccc(-c2cccnc2)cc1`, the Potency entry in experiment [1] and in experiment [2] was “inactive” each time.

With `CC(O)/C=C/C1C(C)C(O[C@@H]2O[C@H](CO)[C@@H](O)[C@H](O)[C@H]2O)C(O)CC1(C)C` (stereo partly drawn), the Potency result in experiment [1] and in experiment [2] was “inactive” throughout.

For the compound `CC1(C)CC[C@@]2(C(=O)O[C@@H]3O[C@H](CO)[C@@H](O)[C@H](O)[C@H]3O)C(C1)C1=CCC3[C@@]4(C)CC[C@@H](O[C@@H]5O[C@H](C(=O)O)[C@@H](O[C@@H]6OC[C@@H](O)[C@H](O)[C@H]6O)[C@H](O[C@@H]6OC[C@](O)(CO)[C@H]6O)[C@H]5O)C(C)(C)C4CC[C@@]3(C)[C@]1(C)C[C@H]2O` (stereo partly drawn), the Potency result in experiment [1] and in experiment [2] was “inactive” each time.

Take `CC(C)C(C(=O)N(C)C(C)C(N)=O)N(C)C(=O)C1CCCN1C(=O)/C=C/C=C/C(O)C(C)O` (stereo not drawn): the Potency result in experiment [1] and in experiment [2] was “inactive” each time.

Take `C[C@@H]1C(=O)O[C@H]2[C@@H](O)C34[C@H]5C[C@@H](C(C)(C)C)C36[C@@H](OC(=O)[C@@H]6O)O[C@@]4(C(=O)O5)[C@@]12O` (stereo partly drawn): the Potency result in experiment [1] and in experiment [2] was “inactive” in each case.

As for `CC(=O)OC1C(c2ccccc2)CCC(c2ccccc2)C1OC(C)=O` (stereo not drawn), the Potency result in experiment [1] and in experiment [2] was “inactive” each time.

On to `C[C@@H]1C[C@@H](O)[C@@]23CO[C@@H](O)[C@@H]2CCC[C@@H]3[C@@]12C[C@@H](c1ccoc1)OC2=O`, for which the Potency result in experiment [1] and in experiment [2] was “inactive” each time.

Take `CC(C)S(=O)(=O)N[C@H]1CCOC[C@@H]1c1ccc(-c2ccc(C#N)s2)cc1`: the Potency entry in experiment [1] and in experiment [2] was “inactive” in each case.

For `C=C(C(=O)O)C1CCC2(C)CCC(O)C(C)(O)C2C1` (stereo not drawn), the Potency entry in experiment [1] and in experiment [2] was “inactive” throughout.

As to `Nc1nc2c(c(N3CCNCC3)n1)CCC1=C2[C@@H]2CCCC[C@@H]2O1`, the Potency result in experiment [1] and in experiment [2] was “inactive” each time.

For `C=C1C(=O)OC2C1C(O)CC1(C)C(O)CCC(C=O)C21` (stereo not drawn), the Potency entry in experiment [1] and in experiment [2] was “inactive” in each case.
